Assay results from PubChem BioAssay AID652104 (National Center for Advancing Translational Sciences (NCATS), 2013).
Screen size: about 410,000 compounds; about 7,200 (1.8%) were called active. About 7% were inconclusive and are not listed. What follows is part of a selection rich in actives, with near analogues and random picks from the rest. Values without a mark were called inactive. Calls follow the shape of the dose curve; as a rule, active = well fitted activation curve with a large enough effect; inconclusive = small, poorly fitted or top-dose-only effect, or another doubt; inactive = no such curve, though single readings can be large or run the other way.

Assay: qHTS of TDP-43 Inhibitors; also: nearly all actives have a fitted effect of over 50% in size; as to growth rescue (activation): % of control where 0% means no effect
Conditions: TDP-43 expressing yeast growth rescue, BacTiter-Glo, 24 h; series mostly up to 46.1 µM; growth rescue (activation): at the top concentration
Summary of the method: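 Luminescence from BacTiter-Glo reports growth of TDP-43-expressing yeast after 24 hr at 30 deg C with compound. Cells were raffinose-pregrown to mid-log, then seeded in galactose medium at OD600=0.02.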
Potency is read from the fitted curve at half-maximal effect.

| SMILES | Potency | growth rescue (activation) |
| --- | --- | --- |
| COc1cc(C(=O)NCCc2csc3nc(-c4ccccc4C)nn23)cc(OC)c1OC |  | 3.64% |
| CCOc1ccc(NC(=O)C2CCN(S(=O)(=O)c3cc(-c4noc(C)n4)ccc3C)CC2)cc1 |  | -15% |
| S=c1[nH]nc(Nc2ccccc2)s1 |  | 1.28% |
| CCCCc1c(-c2ccc(Br)cc2)ncn1CCc1ccccc1OC |  | 43.7% |
| CNc1ccc(-c2nc(-c3ccccc3C)no2)cc1[N+](=O)[O-] |  | 2.62% |
| O=C(CSC1=NCCS1)Nc1nc(-c2ccccc2)cs1 | 22.4 µM (active) |  |
| CCN(Cc1ccccc1)Cc1c(O)ccc2c(=O)c(-c3ccc(Cl)cc3Cl)coc12 | inactive |  |
| CSc1ccc(CCNC(=O)C2CCN(c3nnc(-n4cccc4)s3)CC2)cc1 |  | 0% |
| Cc1ccccc1OCc1ccc(-c2nc(C#N)c(N3CCCCC3)o2)o1 |  | 0.64% |
| Cc1cc2c(cc1C)C(c1cccc(OC(C)C)c1)CC(=O)N2 (centres undefined) |  | 11.2% |
| COc1ccc(C2CC(=O)n3c(nc4ccccc43)S2)cc1OC (centres undefined) |  | -3.84% |
| CCCCn1cc(S(=O)(=O)c2ccc(OCC)cc2)c(=O)c2cc(OC)c(OC)cc21 |  | 19.6% |
| O=C(OCC(=O)N1CCOCC1)c1ccc(N2CCOCC2)c([N+](=O)[O-])c1 |  | 7.7% [at 9.22 µM] |
| CCOc1ccc(NC(=O)CN(Cc2ccccc2)S(=O)(=O)c2ccc(Cl)cc2)cc1 |  | 16.1% |
| Cc1ccc(S(=O)Cc2ccc(C(=O)N3CCN(C4CCCCC4)CC3)o2)cc1 (centres undefined) |  | -22.5% |
| Cc1ccc(-c2nc(Cn3c(=O)cc(-c4ccccc4)c4c(C)nn(C)c43)c(C)o2)cc1 |  | 11.8% |
| COc1ccccc1-c1cc2nc(C)c(CCC(=O)NC3CCCCC3)c(C)n2n1 |  | 15.4% |
| COc1cc(CNCCSc2nnnn2C)ccc1OCc1c(F)cccc1Cl |  | 3.55% |
| Cc1cccc(N2CCN(S(=O)(=O)c3ccc4[nH]c5c(c4c3)CCCCC5)CC2)c1C |  | -17.8% |
| CC(Cc1cccs1)NC(=O)c1cccc(Cl)c1 (centres undefined) |  | -15.2% [at 0.397 µM] |
| CCOc1ccc(C(=O)NCC(=O)N2CCN(c3ccc(C(F)(F)F)cn3)CC2)cc1 |  | 15.3% |
| C/C(=N\NC(=O)Cc1ccccc1[N+](=O)[O-])c1cccnc1 |  | 6.54% |
| O=C(Cn1cc(SCc2ccccc2)c2ccccc21)N1CCCCC1 |  | 0% |
| Cc1ccccc1NC(=O)CSC1=NCCN1 |  | 16.4% |
| Cc1c(NC(=S)NC(=O)CCc2ccccc2)c(=O)n(-c2ccccc2)n1C |  | -15.5% |

| SMILES | Potency | growth rescue (activation) |
| --- | --- | --- |
| CCc1ccccc1NS(=O)(=O)c1ccc2nc(-c3ccccc3)[nH]c2c1 |  | 23% |
| Cc1cc([N+](=O)[O-])c(N2CCC[C@@H]2C(=O)O)c([N+](=O)[O-])c1 |  | -26.4% |
| CCOC(=O)c1c(SCC(=O)Nc2cccc(C)c2C)nc(=O)[nH]c1C |  | 5.54% |
| CC1(C(=O)NS(=O)(=O)c2ccc3ccccc3c2)CCN1C(=O)C1(c2ccc(Cl)cc2)CCC1 (centres undefined) |  | -8.26% |
| O=C(Nc1ccccc1Br)c1cc(CN2CCCC2)on1 |  | -6.37% |
| CN1CCN(Cc2c(C(=O)N3CCc4ccccc4C3)nc3ccc(Cl)cn23)CC1 |  | 5.77% |
| COc1ccccc1-c1cc(C(F)(F)F)nc(S(=O)(=O)CCCC(=O)Nc2ccc(F)cc2F)n1 | 14.1 µM (active) |  |
| O=C(COc1ccc2ccc(=O)oc2c1)NCC(O)c1ccccc1 (centres undefined) |  | 8.96% |
| O=S(=O)(NCc1ccc(Cl)cc1Cl)c1cccs1 | 8.91 µM (active) |  |
| COc1ccc(CNc2nc(-c3ccccc3)nn2C(=O)c2ccccc2OC)cc1 |  | -26.6% |
| Cc1ccc(-c2nc3c(Cl)cc(C(F)(F)F)cn3c2Cc2cccc(Cl)c2)cc1 |  | 28.6% |
| Cc1oc2cc(Br)c(O)c(Br)c2c1C(=O)c1ccccc1 | 22.4 µM (active) |  |
| C=Cc1ccc(C(=O)N2CCCC(CCC(=O)N3CCN(c4ccccn4)CC3)C2)cc1 (centres undefined) | 3.55 µM (active) |  |
| CCOc1ccc(N(Cc2ccccc2)C(=O)c2nc(S(C)(=O)=O)ncc2Cl)cc1 | 17.8 µM (active) |  |
| COC(=O)CN1C(C)=Nc2ccc(Br)cc2C1c1ccccc1 (centres undefined) |  | -3.72% |
| COc1cccc2c1CCC(NC(C)=O)C2=O (centres undefined) |  | 13% |
| O=C(N/N=C\c1ccc(-c2ccc(Cl)c(Cl)c2)o1)C(=O)N1CCCC1 |  | 14.6% |
| Fc1ccc(-c2nc(Nc3cccc(Cl)c3)nc3c2COc2ccccc2-3)cc1 |  | 2.51% |
| Cc1cccc(N2CCN(c3c(CN4CCCC4)c(=O)oc4ccccc34)CC2)c1C |  | 9.53% |
| O=C(N/N=C\c1cc(Br)c(Br)o1)C1COc2ccccc2O1 (centres undefined) | 11.2 µM (active) |  |
| Cc1c(Cl)cccc1NC(=O)C(=O)NCCc1csc2nc(-c3ccccc3F)nn12 |  | 29.8% |
| CC1CC2=C(CC1/C=N/NC(N)=S)C(C)(C)CCC2 (centres undefined) | 22.4 µM (active) |  |
| O=C(Oc1cccc(C(=S)N2CCOCC2)c1)c1cccc(Cl)c1 | 12.6 µM (active) |  |
| O=C(CCc1nc(CN2CCN(S(=O)(=O)c3ccc(Br)cc3)CC2)no1)N1CCCCC1 |  | -11% |
